Structures are written as SMILES. The campaign covered roughly 310,000 compounds. About 14,000 (4.5%) showed an effect of 50% or more. The effect is printed as a negative number. Many of the other results were omitted from the sample, so strong results are more common in it than they were.
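Further: peak tail current of the secondary pulse compared with the same well before compound.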

The target of this test is human ether-à-go-go-related gene (hERG) potassium channel (human, UniProt Q12809). In words: primary screen, population patch clamp on CHO cells stably expressing hERG; higher = less effect of the substance.
human ether-à-go-go-related gene (hERG) potassium channel, sequence (Q12809 whole entry, looked up): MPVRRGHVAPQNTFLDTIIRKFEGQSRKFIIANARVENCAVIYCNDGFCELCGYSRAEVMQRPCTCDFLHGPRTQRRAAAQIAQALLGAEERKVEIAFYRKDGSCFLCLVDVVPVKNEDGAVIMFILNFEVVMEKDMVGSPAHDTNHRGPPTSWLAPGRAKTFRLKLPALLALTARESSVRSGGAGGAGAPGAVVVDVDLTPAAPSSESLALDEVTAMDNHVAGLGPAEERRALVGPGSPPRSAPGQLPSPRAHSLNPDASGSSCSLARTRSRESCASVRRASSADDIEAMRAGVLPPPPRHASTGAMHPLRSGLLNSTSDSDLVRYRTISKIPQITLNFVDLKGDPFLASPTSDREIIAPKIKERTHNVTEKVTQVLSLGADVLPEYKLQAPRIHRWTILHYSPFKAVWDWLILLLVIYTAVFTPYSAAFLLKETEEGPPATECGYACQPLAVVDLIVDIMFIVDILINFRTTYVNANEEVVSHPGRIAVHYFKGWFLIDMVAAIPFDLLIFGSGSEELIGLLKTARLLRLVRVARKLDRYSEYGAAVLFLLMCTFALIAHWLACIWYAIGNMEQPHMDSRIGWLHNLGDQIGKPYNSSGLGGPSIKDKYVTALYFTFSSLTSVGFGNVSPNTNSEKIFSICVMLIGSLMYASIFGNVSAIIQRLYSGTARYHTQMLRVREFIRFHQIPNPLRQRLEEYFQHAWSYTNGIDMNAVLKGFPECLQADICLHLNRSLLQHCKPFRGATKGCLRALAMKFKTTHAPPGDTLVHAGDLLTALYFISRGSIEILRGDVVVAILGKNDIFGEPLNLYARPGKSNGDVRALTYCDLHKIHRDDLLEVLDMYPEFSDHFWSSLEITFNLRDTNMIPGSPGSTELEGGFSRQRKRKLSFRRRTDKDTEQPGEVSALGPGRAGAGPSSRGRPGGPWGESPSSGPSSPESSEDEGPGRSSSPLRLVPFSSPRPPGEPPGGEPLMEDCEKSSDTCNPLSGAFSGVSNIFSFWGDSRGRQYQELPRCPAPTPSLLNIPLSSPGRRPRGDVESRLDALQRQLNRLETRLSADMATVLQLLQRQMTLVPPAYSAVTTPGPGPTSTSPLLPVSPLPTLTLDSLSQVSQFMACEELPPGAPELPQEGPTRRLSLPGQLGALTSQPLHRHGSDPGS
Take `COc1ccc(C(=O)COC(=O)CCn2nnc(-c3cccs3)n2)cc1`: the “hERG current change (%, negative = inhibition) at 10uM” value was 10.6%.
With `CC(C)c1ccc(NC(=O)N2CCCC2C(=O)Nc2ccc(-n3cnnn3)cc2)cc1` (stereo not shown) the figure was -61.8%.
The figure for `CCCCC(O)CN1CCC(c2ccccc2)CC1` (stereo not shown) is -56.6%; for `CCOc1cc(CNCCc2ccc(S(N)(=O)=O)cc2)ccc1OCC(=O)NC(C)(C)C.Cl` it is 4.8%.
With `CCN=C1SC(C(N)=O)CC(=O)N1CC` (stereo not shown), the “hERG current change (%, negative = inhibition) at 10uM” value is 12.9%.
With `COc1ccc(-n2cc(-c3ccccc3)c3c(N4CCOCC4)ncnc32)cc1` the figure was 22.5%; with `CCN1CCN(c2nn3c(=O)c4ccccc4nc3c3ccccc23)CC1`, -72.7%.
Consider `O=C(COc1ccc(Cl)cc1Cl)N1CCN(c2ccccn2)CC1`, for which the “hERG current change (%, negative = inhibition) at 10uM” value is reported as -33.3%.
With `CN1CCN(C(=O)C2=C[C@@H](C3CC3)C[C@@H](OCc3ccc(CO)cc3)O2)CC1` the figure was 16.5%; with `Cc1cc(C(=O)NN)c(C)o1`, 10.3%.
Turning to `CCc1nc(N(CC)CC)c2oc3ccccc3c2n1.Cl`, the “hERG current change (%, negative = inhibition) at 10uM” value is recorded as -21.1%.
With `O=C1c2ccccc2-c2onc3c(N4CCN(CCO)CC4)cc(N4CCN(C(=O)c5ccco5)CC4)c1c23` the figure was -22.1%.
With `CC(C)=C1C2CCC1C1C(=O)N(c3nc(-c4ccccc4)c(C)s3)C(=O)C21` (stereo not shown) the figure was -2.93%; with `Cn1c(=O)[nH]c(=O)c2c1nc(SCC(=O)O)n2Cc1ccccc1`, -5.45%; with `CCOc1ccc(S(=O)(=O)N2CCOCC2)cc1NC(=O)CN1C(=O)NC2(CCCCC2)C1=O`, -17.9%.
With `COc1ccc(CCNC(=O)C2CCN(C(=O)c3ccc([N+](=O)[O-])cc3)CC2)cc1` the figure was -65.6%; with `CN(C)CC/C=C1\c2cc(Cl)ccc2Sc2cc(F)c(F)cc21.Cl`, 1.25%; with `C[C@H]1C=C(C(=O)NCc2ccccc2)O[C@@H](OCc2ccc(CO)cc2)C1`, -10.5%.
Turning to `COc1ccc(CCn2c(=N)c(C(=O)NC3CCCC3)cc3c(=O)n4ccccc4nc32)cc1OC`, the “hERG current change (%, negative = inhibition) at 10uM” value is -79.2%.
With `CCN1CCN(C(=S)c2ccc(-c3ccccc3)cc2)CC1` the figure was -15.4%; with `O=C(Cn1ncc2c([nH]c3ccccc32)c1=O)N1CCN(c2ccccc2F)CC1`, 1.65%; with `O=C(Nc1nccs1)C12CC3CC(C1)CC(C(=O)Nc1nccs1)(C3)C2`, -11.1%.
With `CCOC(=O)CNC(=O)Cn1cnc2c(nnn2-c2cccc(OC)c2)c1=O` the figure was 17.5%; with `Cc1cc2occ(CC(=O)N(C)CC(=O)Nc3ccc(F)cc3)c2cc1C`, -9.51%; with `Cc1csc(SCC(=O)Nc2cccc3nsnc23)n1`, -14.8%.
For the compound `CCN1CCN(Cc2c(O)ccc3c2O/C(=C\c2ccc(C)cc2)C3=O)CC1`, the “hERG current change (%, negative = inhibition) at 10uM” value is reported as -35.7%.
With `COC(=O)Cc1ccc(NC(C)=O)cc1` the figure was 8.79%; with `O=C(NC(=S)Nc1ccc(CN2CCCCC2)cc1)c1cc2ccccc2o1`, -24.3%.
As to `COC(=O)c1ccccc1NC(=S)N(Cc1ccc2c(c1)OCO2)Cc1cc2ccc(C)cc2[nH]c1=O`, the “hERG current change (%, negative = inhibition) at 10uM” value is 15.1%.
As for `Cn1c(CCC(=O)OCC(=O)Nc2ccc(Oc3ccccc3)cc2)nc(=O)c2ccccc21`, the “hERG current change (%, negative = inhibition) at 10uM” value was -53.3%.
Turning to `O=C(CN(CC1CCCO1)C(=O)CNS(=O)(=O)c1ccc(F)cc1)NCc1ccccc1` (stereo not shown), the “hERG current change (%, negative = inhibition) at 10uM” value is listed as 7.27%.
Consider `CCn1nc(C)cc1C(=O)N1CCCC(C(=O)c2ccc(Oc3ccccc3)cc2)C1` (stereo not shown), for which the “hERG current change (%, negative = inhibition) at 10uM” value is recorded as -9.04%.
On to `Cc1ccc(CNC(=O)C2CCC(=O)N(CCc3ccc(Cl)cc3)C2)s1` (stereo not shown), for which the “hERG current change (%, negative = inhibition) at 10uM” value is -69.4%.
Turning to `COc1ccc(C2=NS(=O)(=O)N(C)C(C(=O)NCc3ccc4c(c3)OCO4)=C2)cc1`, the “hERG current change (%, negative = inhibition) at 10uM” value is -63.3%.
For the compound `Cn1ncc(Cl)c1C(=O)N1CCc2ccccc21`, the “hERG current change (%, negative = inhibition) at 10uM” value is -13.9%.
In the case of `CCc1cc2c3c(c1)C(C)CC(C)(C)N3C(=O)C2=O` (stereo not shown), the “hERG current change (%, negative = inhibition) at 10uM” value is listed as -15.6%.
`CC(=O)Nc1ccc(CN2CCN(Cc3ccc(C)cc3)C(CCO)C2)cc1` (stereo not shown): the “hERG current change (%, negative = inhibition) at 10uM” value worked out at -34.5%.
With `Cc1ccccc1NCC(=O)N/N=C\c1ccc2c(c1)OCO2` the figure was -0.637%; with `CCOC(=O)c1c(C)oc2cc(Cl)c(O)c(CN(C)C)c12`, -6.79%.
The figure for `O=C1c2ccccc2C(=O)c2c1cccc2N1CCCC1` is -14.3%.

For the origin of these results see publication PMC4336329 (PLoS ONE, 2015).
